According to PubChem BioAssay (NCATS):
Results filed as inconclusive are left out. Active and inactive are the calls of the source. Unless noted, calls come from the whole dose curve; as a rule, active = well fitted curve in the direction sought with a large enough effect; inconclusive = small, poorly fitted or top-dose-only effect, or another doubt; inactive = no such curve, though single readings can be large; an effect the other way counts as inactive or inconclusive.

Columns and labels:
[1] = Confirmation and Secondary Assay for Modulators of Hemoglobin Beta Chain Splicing at IVS2 705 locus (AID 930);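 note: HeLa cells stably expressing the EGFP-705 splicing reporter; GFP fluorescence per well restored by corrected splicing of the IVS2-705 intron in EGFP; series mostly up to about 46 µM; % of control where 0% means no effect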
Outline: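 HeLa EGFP-705 reporter; 500 cells/well, o/n 37C 5% CO2; cpd 2 d; 488 ex/500-520 em laser scan; total peak GFP intensity/well. Ref: 500 nM […] antisense PNA.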

[2] = Cell Viability - LYMP2-001 (AID 921);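 note: series mostly up to about 92 µM; 0% = DMSO only and full inhibition = tetraoctylammonium bromide control wells; nearly all actives have a fitted effect of over 70% in size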
Outline: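 A lymphoblastoid cell line of human origin was treated with library compounds across a concentration series for 24 hours, and viable cell number was estimated from ATP-driven luciferase light output. Hill modeling gave AC50.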

[3] = MultiTox-Fluor Cytotoxicity Assay - LYMP1-001 - Dead Cells (AID 946);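 note: cells exposed to compound for 16 h; 0% = DMSO and 100% = tetraoctylammonium bromide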
Outline: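 AC50 from Hill fit of concentration-response; data normalized to DMSO (basal) and 15 uM tetraoctylammonium bromide (100%). LYMP1-001 lymphoblastoid cells, 2500/well, 16 hr compound at 37 C; dead-cell protease fluorescence, Ex/Em 485/520.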

[4] = MultiTox-Fluor Cytotoxicity Assay - LYMP1-001 - Live Cells (AID 947);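 note: 0% = DMSO only and full inhibition = tetraoctylammonium bromide control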
[5] = Cell Viability - LYMP1-002 - Assay at 16 hr (AID 948);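 note: 0% = DMSO alone and full effect = 92 µM tetraoctylammonium bromide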
Outline: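 In this qHTS, lymphoblastoid LYMP1-002 cells (human) receive compounds for 16 hr at 37 C. Viability is taken from CellTiter-Glo ATP luminescence, and AC50 derives from standard Hill fits.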

[6] = MultiTox-Fluor Cytotoxicity Assay - LYMP1-002 - Live Cells (AID 955);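 note: cells exposed to compound for 16 hours; % is set by controls: 0 for no effect and ±100 for the full control effect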
Outline: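 Cells were seeded at 2500 per well and incubated 5 hr. Compounds were then added for 16 hr at 37 C, followed by MultiTox-Fluor reagent for 60 min at room temperature and fluorescence reading of viable-cell protease signal.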

[7] = MultiTox-Fluor Cytotoxicity Assay - LYMP1-002 - Dead Cells (AID 960);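 note: cells exposed to compound for 16 h at 37 °C; 0% = DMSO and 100% = tetraoctylammonium bromide; nearly all actives have a fitted effect of over 60% in size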
Outline: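 Cells were plated, rested 5 hr, then treated with compound dilution series for 16 hr at 37 C. After adding substrate reagent and 60 min at room temperature, dead-cell protease fluorescence gave concentration-response curves fitted by the Hill equation.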

[8] = MultiTox-Fluor Cytotoxicity Assay - LYMP1-003 - Dead Cells (AID 961);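 note: cells exposed to compound for 16 h at 37 °C; 0% = DMSO and 100% = tetraoctylammonium bromide; nearly all actives have a fitted effect of over 70% in size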
Outline: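 Human lymphoblastoid LYMP1-003 cells (2500/well) were treated with compounds for 16 hr at 37 C in complete medium. Dead-cell protease release was read by bis-AAF-R110 fluorescence (Ex/Em 485/520). AC50 came from Hill fits, normalized to DMSO and 15 uM tetraoctylammonium bromide.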

[9] = MultiTox-Fluor Cytotoxicity Assay - LYMP1-003 - Live Cells (AID 962);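 note: cells exposed to compound for 16 hours at 37 °C; 0% = DMSO only and full loss = 92 µM tetraoctylammonium bromide; cytotoxic hits lower the live-cell protease signal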
Outline: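 Acute cytotoxicity is scored as a drop in live-cell protease activity in human lymphoblastoid LYMP1-003 cells after 16 hr compound exposure at 37 C. AC50 values come from Hill-equation modelling of concentration-response data.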

[10] = Cell Viability - LYMP1-003 - Assay at 24 hr (AID 963);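 note: plate controls were DMSO only for no effect and tetraoctylammonium bromide positive control for full effect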
Outline: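 Cytotoxicity is scored as a concentration-dependent fall in ATP-linked luciferase signal in human lymphoblastoid LYMP1-003 cells treated 24 hr at 37 C in complete culture medium.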

[11] = Cell Viability - LYMP2-003 (AID 965);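 note: cells exposed to compounds for 24 h before reading; 0% = DMSO only and full effect = 92 µM tetraoctylammonium bromide; nearly all actives have a fitted effect of over 50% in size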
Outline: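 qHTS, human lymphoblastoid line, 2500 cells/well, complete medium. 24 h drug, 37 C. ATP-based luminescent readout; Hill-fit AC50.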

[12] = qHTS Assay for Identification of Small Molecule Agonists for Hypoxia Response Element Signaling Pathway (AID 914; active = well fitted activation curve with a large enough effect in the signal ratio, with a control signal flat, not every such curve was filed as active; the % refers to the signal ratio; note: potency is the fitted concentration of half-maximal effect; for activation: % of control where 0% means no effect); details: ME-180 (cervical carcinoma) HRE-bla reporter, beta-lactamase ratio, CoCl2, 17 h; activation: stronger effect = higher value
Outline: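 Read-out: CCF4 FRET ratio of 460nm to 530nm emission (excitation 405nm) after 2.5 hours at room temperature, taken from HRE-bla ME-180 cells that had been exposed to compound and EC50 CoCl2 for 17 hours.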

[13] = Cell Viability - LYMP1-003 - Assay at 40 hr (AID 964); note: series mostly up to about 92 µM; % is set by controls: 0 for no effect and ±100 for the full control effect; nearly all actives have a fitted effect of over 60% in size
Outline: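 Luminescent ATP signal (CellTiter-Glo) served as the viability read-out after 40 hr compound treatment of human lymphoblastoid LYMP1-003 cells at 37 C. Decreases in ATP were fitted with the Hill equation to give AC50.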

[14] = Cell Viability - LYMP2-005 (AID 967);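 note: series mostly up to about 92 µM; plate controls were DMSO only for no effect and 92 µM tetraoctylammonium bromide control for full effect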
Outline: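 Luciferase-based ATP quantitation served as the viability measure in human lymphoblastoid LYMP2-005 cells exposed to test compounds for 24 h at 37 C in complete culture medium. Potency (AC50) was obtained by fitting concentration-response curves with the Hill equation.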

[15] = qHTS Assay for Identification of Small Molecule Agonists for Thrombopoietin (TPO) Signaling Pathway (AID 917); note: % is set by controls: 0 for no effect and ±100 for the full control effect
Outline: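 Human TPO receptor–transfected Ba/F3 cells (murine, IL-3-dependent) in IL-3-deficient medium; compounds plus TPO at EC50, 26 pM final; 24 hrs, 37 C; GpIIb-luciferase luminescence after 10 min RT detection.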

[16] = target: Muscarinic acetylcholine receptor M1 (Rattus norvegicus) (UniProt P08482); test: qHTS Assay for Antagonists of Acetylcholine Muscarinic M1 Receptor: Kinetic Measurement of Intracellular Calcium Response (AID 943);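 note: Fluo-4 calcium signal as peak divided by basal fluorescence over 4 min; series mostly up to about 35 µM; nearly all actives have a fitted effect of over 75% in size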
Muscarinic acetylcholine receptor M1 (Rattus norvegicus), sequence (P08482 whole entry, looked up): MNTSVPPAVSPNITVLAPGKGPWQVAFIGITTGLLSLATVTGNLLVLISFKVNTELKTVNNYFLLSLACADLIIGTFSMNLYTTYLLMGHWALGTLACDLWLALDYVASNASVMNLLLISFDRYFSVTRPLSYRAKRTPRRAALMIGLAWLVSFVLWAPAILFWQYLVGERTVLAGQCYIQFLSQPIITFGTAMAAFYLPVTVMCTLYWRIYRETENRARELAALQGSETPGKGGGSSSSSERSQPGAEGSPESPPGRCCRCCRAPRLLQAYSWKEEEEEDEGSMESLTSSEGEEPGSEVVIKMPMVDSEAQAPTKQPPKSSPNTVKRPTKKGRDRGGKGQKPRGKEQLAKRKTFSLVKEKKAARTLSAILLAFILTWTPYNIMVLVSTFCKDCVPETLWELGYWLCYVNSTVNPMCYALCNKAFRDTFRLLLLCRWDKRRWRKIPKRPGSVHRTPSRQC
Outline: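 Antagonism is measured as inhibition of the carbachol-evoked calcium rise in CHO cells transfected with rat M1. Cells are dye-loaded, exposed to compound for 10 min, then stimulated with 100 nM carbachol (EC80).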

[17] = target: Muscarinic acetylcholine receptor M1 (Rattus norvegicus) (UniProt P08482); test: qHTS Assay for Antagonists of Acetylcholine Muscarinic M1 Receptor: Measurement of IP-One Response (AID 944); note: nearly all actives have a fitted effect of over 75% in size
Outline: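 Antagonist mode with rat M1 receptor transfected into CHO cells. Compound is added first for 10 min, carbachol at its EC80 follows for 30 min, and lysis reagents then allow TR-FRET detection of accumulated IP1.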

[18] = target: Pyruvate kinase (Leishmania mexicana) (UniProt Q27686); test: qHTS Validation Assay for Inhibitors of Leishmania Mexicana Pyruvate Kinase (AID 945);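 note: 0% = DMSO only neutral control wells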
Pyruvate kinase (Leishmania mexicana), sequence (Q27686 2-499 E452W): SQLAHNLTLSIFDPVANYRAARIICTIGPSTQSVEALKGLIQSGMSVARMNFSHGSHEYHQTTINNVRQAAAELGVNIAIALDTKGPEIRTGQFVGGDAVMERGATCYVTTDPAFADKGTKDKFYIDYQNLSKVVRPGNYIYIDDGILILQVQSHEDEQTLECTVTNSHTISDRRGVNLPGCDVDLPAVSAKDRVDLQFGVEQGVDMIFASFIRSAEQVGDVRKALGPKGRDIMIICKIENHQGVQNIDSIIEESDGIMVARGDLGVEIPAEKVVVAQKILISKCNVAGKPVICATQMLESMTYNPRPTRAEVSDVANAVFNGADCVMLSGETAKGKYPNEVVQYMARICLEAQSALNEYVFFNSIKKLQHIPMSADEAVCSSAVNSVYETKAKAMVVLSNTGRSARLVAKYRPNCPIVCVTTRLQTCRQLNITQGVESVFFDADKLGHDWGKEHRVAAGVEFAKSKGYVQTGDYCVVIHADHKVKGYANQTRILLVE
Outline: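 Substrate mix (0.5 mM PEP, 0.1 mM ADP, 7 mM MgCl2, 50 mM KCl, pH 7.2 imidazole) received compound by pin tool, then 0.2 nM LmPYK E451W. After 1 h at room temperature, PKLight was added and luminescence measured.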

[19] = target: Pyruvate kinase PKM (Homo sapiens) (UniProt P14618); test: qHTS Assay for Activators of Human Muscle Pyruvate Kinase (AID 954; active = well fitted curve in the direction sought with a large enough effect, not every such curve was filed as active;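 note: 0% = uninhibited enzyme and -100% = no enzyme or full thiadiazolimine inhibition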)
Pyruvate kinase PKM (Homo sapiens), sequence (P14618 whole entry, looked up): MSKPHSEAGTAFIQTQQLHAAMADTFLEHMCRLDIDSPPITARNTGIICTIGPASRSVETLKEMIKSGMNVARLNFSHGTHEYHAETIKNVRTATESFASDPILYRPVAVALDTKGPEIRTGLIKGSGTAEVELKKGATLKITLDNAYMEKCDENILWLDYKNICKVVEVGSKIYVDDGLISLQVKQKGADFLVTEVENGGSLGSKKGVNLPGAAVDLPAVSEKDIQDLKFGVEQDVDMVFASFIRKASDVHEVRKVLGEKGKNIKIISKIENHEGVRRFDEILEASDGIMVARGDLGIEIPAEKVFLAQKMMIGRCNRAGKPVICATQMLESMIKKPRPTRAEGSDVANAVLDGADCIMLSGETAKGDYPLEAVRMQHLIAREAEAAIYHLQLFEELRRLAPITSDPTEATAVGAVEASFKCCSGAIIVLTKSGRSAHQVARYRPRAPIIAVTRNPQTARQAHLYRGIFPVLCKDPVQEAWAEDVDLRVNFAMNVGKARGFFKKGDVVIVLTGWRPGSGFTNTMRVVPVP
Outline: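 A coupled luminescent readout tracked ATP made from ADP by purified PKM2. Final conditions included 0.1 nM enzyme, PEP and ADP at 0.5 and 0.1 mM, pH 7.2 imidazole buffer with BSA, and a one-hour room-temperature reaction.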

O=C(CCCN1CC=C(n2c(=O)[nH]c3ccccc32)CC1)c1ccc(F)cc1
inactive: outcome [1]

COc1ccc(C(Cl)=C(c2ccc(OC)cc2)c2ccc(OC)cc2)cc1
inactive: outcome [2] | outcome [1] | outcome [3] | outcome [4] | outcome [5] | outcome [6] | outcome [7] | Potency [8] | outcome [9] | outcome [10] | outcome [11]

CCOc1ccc(NC(C)=O)cc1
inactive: activation [12] 2% | outcome [2] | outcome [1] | outcome [3] | outcome [4] | outcome [5] | outcome [6] | outcome [7] | Potency [8] | outcome [9] | outcome [10] | outcome [13] | outcome [11] | outcome [14]

CCCCC(CC)CN1CN(CC(CC)CCCC)CC(C)(N)C1 (configuration not stated)
inactive: outcome [1]

Nc1ccc(C(=O)NCC(=O)O)cc1
inactive: outcome [1]

CN=C(N)NCCC[C@H](N)C(=O)O
inactive: outcome [15] | outcome [16] | Potency [17] | outcome [18] | outcome [19]

c1ccc(CC2=NCCN2)cc1
inactive: outcome [1]

OC[C@H]1O[C@@H]2O[C@H]3[C@H](O)[C@@H](O)[C@@H](O[C@H]4[C@H](O)[C@@H](O)[C@@H](O[C@H]5[C@H](O)[C@@H](O)[C@@H](O[C@H]6[C@H](O)[C@@H](O)[C@@H](O[C@H]7[C@H](O)[C@@H](O)[C@@H](O[C@H]8[C@H](O)[C@@H](O)[C@@H](O[C@H]1[C@H](O)[C@H]2O)O[C@@H]8CO)O[C@@H]7CO)O[C@@H]6CO)O[C@@H]5CO)O[C@@H]4CO)O[C@@H]3CO
inactive: outcome [2] | outcome [3] | outcome [4] | outcome [5] | outcome [6] | outcome [7] | Potency [8] | outcome [9] | outcome [10] | outcome [13] | outcome [11]

CN(C)CCOC(=O)C(c1ccccc1)C1(O)CCCC1 (configuration not stated)
inactive: outcome [1]

O=C(O)c1ccc(S(=O)(=O)N(Cl)Cl)cc1
inactive: outcome [2] | outcome [1] | outcome [3] | outcome [4] | outcome [5] | outcome [6] | outcome [7] | Potency [8] | outcome [9] | outcome [10] | outcome [13] | outcome [11] | outcome [14]

CN(C)C(=O)Nc1ccc(Cl)c(Cl)c1
inactive: outcome [1]

CCCCCCCCNC(C)C(O)c1ccc(SC(C)C)cc1 (configuration not stated)
inactive: activation [12] 0.942% | outcome [1]

COc1ccc(CN(CCN(C)C)c2ncccn2)cc1
inactive: outcome [1]

CC[N+](C)(CC)CCOC(=O)C(O)(c1ccccc1)C1CCCCC1 (configuration not stated)
inactive: activation [12] 1.14%

COc1ccc(C(=O)c2ccccc2O)c(O)c1
active: Potency [12] 5.01 µM
inactive: outcome [1]

CCCN(CCC)S(=O)(=O)c1ccc(C(=O)O)cc1
inactive: outcome [2] | outcome [1] | outcome [3] | outcome [4] | outcome [5] | outcome [6] | outcome [7] | Potency [8] | outcome [9] | outcome [10] | outcome [13] | outcome [11] | outcome [14]

CCCCC(CC)COC(=O)c1ccc(N(C)C)cc1 (configuration not stated)
inactive: outcome [2] | outcome [3] | outcome [4] | outcome [5] | outcome [6] | Potency [8] | outcome [9] | outcome [10] | outcome [13] | outcome [11] | outcome [14]

CCOc1ccccc1C(N)=O
inactive: outcome [2] | outcome [3] | outcome [4] | outcome [5] | outcome [6] | outcome [7] | Potency [8] | outcome [9] | outcome [10] | outcome [13] | outcome [11] | outcome [14]
